A selection: hits, their analogues and other compounds. The true share with any hit is near 3%.
GDH-TPI counter-1: GDH-TPI coupling enzyme inhibitors, primary screen, artefact control for M. tuberculosis FBA inhibitor project, biochemical, absorbance, full deck. GDH-TPI coupled enzyme counterscreen, NADH absorbance. inhibition, % at 4.8 µM. actives 1.2% (n = 360,000); in the data active = inhibition above about 30%;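 also: 0% = DMSO wells and 100% = wells lacking the enzyme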
Vc quorum ag: inducers of Vibrio cholerae quorum light production without autoinducers, primary screen, BH1578 luxS cqsA deficient, single point. activation, % at 18.7 µM. AID 588436, 2011. actives 0.16% (n = 350,000). V. cholerae BH1578 lux reporter, luminescence, 6 h; in the data active = activation mostly above about 9.7%, no sharp cut-off
BioA inh: M. tuberculosis BioA enzyme inhibitors, primary screen, biochemical, plate reader, single point, HTS. 7,8-diaminopelargonic acid synthase BioA (Mycobacterium tuberculosis). actives 0.096% (n = 360,000). inhibition, % at 9.99 µM. purified M. tuberculosis BioA enzyme. AID 602481, 2012; in the data active = inhibition above about 40%
FBA Mtb inh: Mtb FBA enzyme inhibitors, primary screen, biochemical, fluorescence, strain H37Rv. Fructose-bisphosphate aldolase (Mycobacterium tuberculosis (strain ATCC 25618 / H37Rv)), …. purified M. tuberculosis FBA, fluorescence read-out. inhibition, % at 1 µM. actives 2.3% (n = 360,000);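 also: 0% = vehicle and 100% = reference inhibitor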
Target sequence (P9WQA3 whole entry, looked up): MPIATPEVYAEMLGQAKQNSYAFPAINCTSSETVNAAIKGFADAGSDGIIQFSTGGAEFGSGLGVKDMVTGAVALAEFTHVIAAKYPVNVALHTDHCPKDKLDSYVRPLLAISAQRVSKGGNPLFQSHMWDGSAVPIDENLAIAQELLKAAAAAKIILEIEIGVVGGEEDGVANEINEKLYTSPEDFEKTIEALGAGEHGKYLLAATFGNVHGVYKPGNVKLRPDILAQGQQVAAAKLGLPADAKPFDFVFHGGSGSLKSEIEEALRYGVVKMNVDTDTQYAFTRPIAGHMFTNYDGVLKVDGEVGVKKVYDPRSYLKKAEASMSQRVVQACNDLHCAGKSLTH
Mtb FBA confirm: M. tuberculosis aldolase blockers, biochemical, fluorescence, strain H37Rv, confirmation; shares compounds with FBA Mtb inh; purified M. tuberculosis FBA, fluorescence read-out; inhibition, % at 1 µM; actives 78% (n = 5,600);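 also: 0% = vehicle wells and 100% = reference inhibitor wells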
GDH-TPI counter-2: GDH-TPI coupling enzyme inhibitors, artefact control for M. tuberculosis FBA inhibitor project, biochemical, fluorescence, high throughput. actives 81% (n = 5,600). inhibition, % at 1 µM. shares compounds with FBA Mtb inh. GDH-TPI coupled enzyme counterscreen; in the data active = inhibition above about 10%
GDH-TPI DR: GDH-TPI coupling enzyme inhibitors, dose response, artefact control for M. tuberculosis FBA inhibitor project, biochemical, fluorescence, IC50; shares compounds with FBA Mtb inh; GDH-TPI coupled enzyme assay, artifact counterscreen; IC50, µM; actives 79% (n = 170); AID 652145, 2013; call rule not given here
* marks the source's active call; other numbers are inactive results; i = inactive; / = no result shown; + = active, no number. Rule as the data show it, unless noted: active = inhibition above about 27%; inactive = the rest.

SMILES	GDH-TPI counter-1	Vc quorum ag	BioA inh	FBA Mtb inh	Mtb FBA confirm	GDH-TPI counter-2	others
CO[C@H]1CN(C)C(=O)c2cc(NC(C)=O)ccc2OC[C@H](C)N(S(=O)(=O)c2cn(C)cn2)C[C@@H]1C	/	/	-1	/	/	/
CC(C(=O)Nc1ccc(C#N)cc1)N(C)Cc1cccs1 (centres undefined)	-4	0	0	77*	50*	40*
COc1ccc2sc(-c3ccc(SC)cc3)c(C#CC(C)(C)O)c2c1	39*	i	-2	30*	-1	0
COc1ccc(NC(=O)N2C[C@H](O)COC[C@@H]3O[C@@H](CC(=O)N4CCN(C)CC4)CC[C@H]32)cc1	/	/	-1	/	/	/
C[C@@H]1CCCCO[C@H](CN(C)C(=O)CCC(F)(F)F)[C@@H](C)CN([C@@H](C)CO)C(=O)c2cc(N(C)C)ccc2O1	/	/	0	/	/	/
CC(=O)OC1CCC2(C)C(COc3ccc4ccc(=O)oc4c3)C(C)(O)CCC2C1(C)C (centres undefined)	22	i	2	79*	42*	38*
CC(=O)C12CCCCC1CC1[C@@H]3CC(C)C4=CC(=O)CC[C@]4(C)C3CC[C@@]12C (some centres undefined)	2	-1	-3	34*	187*	175*
O=C(Nc1ccc(S(=O)(=O)N2CCCC2)cc1)c1ccc([N+](=O)[O-])o1	18	-5	0	5	/	/
Cc1c(Cc2ccccc2)c(=O)oc2c(C)c(OC(C)C(=O)N[C@@H](Cc3ccccc3)C(=O)O)ccc12 (some centres undefined)	10	0	9	68*	191*	160*
Nc1ncnc2c(C3OC(CO)C(O)C3O)scc12 (centres undefined)	10	i	/	74*	180*	119*
CCN(CC(=O)Nc1ccc(NC(C)=O)cc1)C(=O)/C=C/c1ccccc1	-7	-4	0	-1	/	/
COc1ccc(-c2coc3cc(O)ccc3c2=O)cc1	22	-3	-1	35*	121*	94*
O=C(c1ccccc1)n1ccc(-c2cnc(-c3ccccc3)s2)n1	12	-3	/	95*	73*	58*
Cc1cccc[n+]1CCCCCCCCCC[n+]1ccccc1C	-4	-1	2	-6	/	/
O=C(O)COc1c(-c2ccc(Cl)cc2)oc2ccccc2c1=O	8	0	/	7	/	/
Cc1ccc(-c2cc(-c3ccc(C)cc3)[n+](-c3ccc(C(=O)[O-])cc3)c(-c3ccc(C)cc3)c2)cc1	46*	i	6	38*	14	7	GDH-TPI DR=3.8*
C[C@H](CO)N1C[C@H](C)[C@@H](CN(C)C(=O)Nc2ccccc2)Oc2ccc(NC(=O)Nc3ccc(C(F)(F)F)cc3)cc2CC1=O	/	/	0	/	/	/
CCN(CC)CCNS(=O)(=O)c1ccc2c3c(cccc13)C(=O)N2	9	-1	-1	54*	61*	60*
O=C(Nc1ccc(Cl)cc1)N[C@@H]1CC[C@@H](CCn2cc(C3(O)CCCC3)nn2)O[C@@H]1CO	/	/	-3	/	/	/
Cc1ccc(Nc2nnc(-c3ccccc3N)o2)cc1C	7	-1	/	49*	11	3	GDH-TPI DR=3.1*
C[C@@H]1CN([C@@H](C)CO)C(=O)Cc2cc(NS(=O)(=O)c3ccc(F)cc3)ccc2O[C@H]1CN(C)C(=O)NC1CCCCC1	/	/	-2	/	/	/
C[C@@H]1CN([C@H](C)CO)C(=O)c2cc(/C=C/c3ccccc3)cnc2O[C@@H]1CN(C)S(=O)(=O)c1cn(C)cn1	/	/	1	/	/	/
CCCCc1cc(=O)oc2c(C)c(OCC(=O)NCCN3CCOCC3)ccc12	22	i	0	20	/	/
CCCCc1nc(N2CCOCC2)c(C#N)c2c1COC(C)(C)C2	6	1	-1	35*	-3	-6
O=C(C[C@@H]1CC[C@@H](NC(=O)Nc2ccc(C(F)(F)F)cc2)[C@H](CO)O1)NCc1ccccn1	/	/	0	/	/	/
SMILES	GDH-TPI counter-1	Vc quorum ag	BioA inh	FBA Mtb inh	Mtb FBA confirm	GDH-TPI counter-2	others
Cc1ccc2nc(N/N=C/c3ccccc3F)nc(-c3ccccc3)c2c1	15	i	1	52*	5	-2
C[C@H]1CN([C@@H](C)CO)C(=O)c2cc(-c3cccc(C#N)c3)cnc2O[C@@H]1CN(C)Cc1cncnc1	/	/	3	/	/	/
O=S(=O)(c1cccc(-c2cn3cccnc3n2)c1)N1CCCCCC1	5	i	/	62*	58*	49*
Oc1cccc(/C=N/Nc2nn3cnnc3c3ccccc23)c1	25	i	-2	2	/	/
CC(Oc1ccc2ccc(=O)oc2c1)C(=O)NCCN1CCOCC1 (centres undefined)	21	i	1	28*	151*	110*
CCC(=O)Nc1nnc(SCC(=O)Nc2ccc3c(c2)OCCO3)s1	15	i	-5	0	/	/
Cc1ccc2nc(-c3ccc(NC(=S)NCCC(C)C)cc3)sc2c1	21	i	-3	27	/	/
Cc1ccc(S(=O)(=O)N(C)C[C@H]2Oc3ccc(NC(=O)Cc4ccccc4)cc3C(=O)N([C@@H](C)CO)C[C@@H]2C)cc1	/	/	-1	/	/	/
CCOC(=O)c1cc2cc(OC)ccc2[nH]1	5	-3	-2	41*	45*	42*
CN(C)c1ccc(/C=C/c2nc3ccccc3c(=O)n2-c2ccc(C(=O)O)cc2)cc1	20	0	-89	-8	/	/
CC(C)=CCn1c2ccc(NC(=S)NC3CC3)cc2c(=O)n1C	-2	0	3	31*	88*	74*
Cc1c(C(=O)Nc2ccc(Cl)cc2)c2ccccn2c1CCc1ccncc1	8	0	2	32*	12	1	GDH-TPI DR=0.97*
C=CC[C@@]1(C(=O)N2CCCCC2)N=C(c2ccc(OCCCO)cc2)O[C@@H]1c1ccccc1	/	/	-3	/	/	/
CN(C)CC(=O)N[C@H]1CC[C@H](CCn2cc(C3CC3)nn2)O[C@@H]1CO	/	/	1	/	/	/
Cc1onc(-c2ccccc2Cl)c1C(=O)Nc1nnc(-c2ccc(Cl)cc2Cl)s1	21	0	0	62*	68*	57*
CN(C)C(=O)C[C@H]1CC[C@@H]2[C@H](COC[C@H](O)CN2C(=O)C2CCCC2)O1	/	/	0	/	/	/

Assay outcomes: PubChem BioAssay, several laboratories
